Test results as given in PubChem BioAssay (NCI).
The panel holds about 79,000 compounds, 15% with a hit somewhere; the sample as a whole holds those more often. The source made the active and inactive calls. Cut-off read from the data, not from the text of the source: active = growth inhibition above about 70%; inactive = the rest.

What was measured:
[1] = NCI Yeast Anticancer Drug Screen. Data for the rad50 strain (AID 155);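 note: 0% = growth of vehicle-only cultures of the same strain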; details: S. cerevisiae rad50 strain growth inhibition; at 50.0 µM; stronger effect = higher value
In short: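 Vehicle-treated cultures provide the reference for the growth inhibition reported for compound-exposed, repair-deficient yeast.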

[2] = NCI Yeast Anticancer Drug Screen. Data for the mec2-1 strain (AID 157); details: S. cerevisiae mec2-1 strain, at 50.0 µM, stronger effect = higher value
In short: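 Vehicle-treated cultures served as reference for growth inhibition of compound-exposed mec2-1 yeast.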

[3] = NCI Yeast Anticancer Drug Screen. Data for the sgs1 mgt1 strain (AID 161);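 note: 0% = growth of cultures given vehicle only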; details: S. cerevisiae sgs1 mgt1 strain, at 50.0 µM, stronger effect = higher value
In short: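 Test agents were incubated with a DNA-repair-mutant yeast strain. Growth was then read and compared against vehicle-treated controls.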

[4] = NCI Yeast Anticancer Drug Screen. Data for the cln2 rad14 strain (AID 165);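 note: 0% = growth equal to vehicle treated cultures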; details: S. cerevisiae cln2 rad14 strain, at 50.0 µM, stronger effect = higher value
In short: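 Each compound was tested on cln2 rad14 yeast. Inhibition of growth was calculated against vehicle-exposed controls.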

[5] = NCI Yeast Anticancer Drug Screen. Data for the bub3 strain (AID 167); details: S. cerevisiae bub3 mutant strain, at 50.0 µM, stronger effect = higher value
In short: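 Mutant yeast screening strain plus compound; vehicle-treated cultures serve as the 0% inhibition reference.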

[6] = NCI Yeast Anticancer Drug Screen. Data for the mlh1 rad18 strain (AID 175); details: S. cerevisiae mlh1 rad18 strain growth inhibition; at 50.0 µM; stronger effect = higher value
In short: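 Vehicle-treated cultures served as the reference for growth inhibition in a yeast strain carrying DNA damage repair alterations exposed to each compound.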

Measured: growth inhibition

CC1=CCC2(C#N)CCC1C2O (stereo unspecified)
inactive: [1] 15.2% | [2] 17.8% | [3] 8.1% | [4] 22.4% | [5] 10.4% | [6] 17.6%

CC1(CCl)C(=O)C=Cc2ccccc21 (stereo unspecified)
inactive: [1] 6.45% | [2] 0.7% | [3] -5.1% | [4] -6.8% | [5] 5.3% | [6] -3.45%

CCN(CC)c1ccc(-c2c3ccccc3nc3ccccc23)cc1
inactive: [1] -5.05% | [2] -7.75% | [3] 7.45% | [4] -12.4% | [5] -17.1% | [6] -3.5%

Cc1cc(N(CCCCl)CCCCl)ccc1C=Nc1cc(Br)c(O)c(Br)c1
active: [1] 81% | [3] 93.5% | [5] 76.3% | [6] 84.9%
inactive: [2] 52.4% | [4] 52.5%

CCCCOC(=O)c1cccc2c1-c1ccccc1C2=O
inactive: [1] 9.75% | [2] -6.55% | [3] -2% | [4] -14.9% | [5] 13.8% | [6] -0.7%

Nc1ncnc2c1c1cncnc1n2C1OC(CO)C(O)C1O (stereo unspecified)
inactive: [1] 9.55% | [2] -4.75% | [3] -9.55% | [4] 16.1% | [5] 7.45% | [6] 17.1%

O=c1[nH]cnc2c(COCCO)c[nH]c12
inactive: [1] -18.6% | [2] 2.8% | [3] -19.5% | [4] -3.95% | [5] -34.3% | [6] -20.9%

C(=C\c1ccccc1)/Cn1nc(-c2ccccc2)nc1-c1cnccn1
inactive: [1] -33.1% | [2] -24% | [3] -47% | [4] 10.2% | [5] -39.4% | [6] -29.1%

CCOC(C)Oc1ccccc1 (stereo unspecified)
inactive: [1] 35.5% | [2] -8.6% | [3] 20.4% | [4] 15.4% | [5] -28.1% | [6] 16.4%

Cc1cn2cc(-c3cccs3)nc2s1
inactive: [1] 15.2% | [2] -1% | [3] 19.4% | [4] 18.6% | [5] -7.8% | [6] 15.1%

CC(=O)C1C(=O)C(=O)N(c2ccc(S(N)(=O)=O)cc2)C1=O (stereo unspecified)
inactive: [1] -37.3% | [2] 1.3% | [3] 7.6% | [4] -32.7% | [5] -14.2% | [6] 8.05%

S=c1s/c(=C\c2ccccc2)c2nc3ccccc3n12
inactive: [1] 7.15% | [2] 9.2% | [3] -9.4% | [4] -46.7% | [5] 13.9% | [6] 4.75%

CCOC(=O)C1=C(OC(OCC)C([Se]c2ccccc2)C(C)C)CCC1 (stereo unspecified)
inactive: [1] 65.8% | [2] 33.5% | [3] 65.2% | [4] 42.2% | [5] 58.6% | [6] 51%

O=S(=O)(N/N=C/c1ccc(Cl)c(Cl)c1)c1ccccc1
inactive: [1] 18.9% | [2] 13.6% | [3] 9.8% | [4] -28.4% | [5] 13.1% | [6] 32.2%

Cn1c(-c2ccccc2)nc(-c2ccccc2)[n+]1[O-]
inactive: [1] 8.75% | [2] -0.55% | [3] 1.85% | [4] 9.8% | [5] 0.6% | [6] 28.6%

CCOc1ccc(/C=C2/NC(=S)N(CN3CCCCC3)C2=O)cc1
inactive: [1] 5.25% | [2] -28.7% | [3] 25.1% | [4] -18.9% | [5] -1.5% | [6] 24.6%

CCC(c1ccc(O)cc1)c1cc2c(cc1OCC(=O)OC)OCO2 (stereo unspecified)
inactive: [1] -5.1% | [2] -9.3% | [3] -4.65% | [4] -6.75% | [5] 0.65% | [6] 10.2%

CCOC(=O)CSCCC(=O)OC
inactive: [1] -1.3% | [2] 3.1% | [3] -0.8% | [4] -5.5% | [5] -0.05% | [6] 1.35%

O=C(COc1ccccc1)NCc1ccc(Cl)cc1
inactive: [1] 2.4% | [2] 2.05% | [3] 5.8% | [4] 7.15% | [5] 26.9% | [6] 21.9%

Nc1ncc([N+](=O)[O-])c(=O)[nH]1
inactive: [1] -29.9% | [2] -14.2% | [3] -1.35% | [4] -4.25% | [5] 0.55% | [6] 26.9%

CC(=O)NCCOC(=O)c1ccccc1
inactive: [1] 34.5% | [2] 4.75% | [3] 16.4% | [4] -17.9% | [5] 4.05% | [6] 5.9%

O=C(NN1C(=O)C(Cl)C1c1ccccc1O)c1ccccc1O (stereo unspecified)
inactive: [1] -5.85% | [2] -26.5% | [3] -15.6% | [4] -15.1% | [5] -16.6% | [6] -29.4%

CNC(=O)c1ccccc1C(=O)c1ccccc1OC
inactive: [1] 7.5% | [2] -11.7% | [3] -3.05% | [4] -25.1% | [5] 17.4% | [6] 2.15%

CC1(C)[C@@H]2C[C@H]1[C@@H](Cc1cccc(C[C@H]3c4cc(-c5ccccn5)ncc4[C@H]4C[C@@H]3C4(C)C)c1)c1cc(-c3ccccn3)ncc12
inactive: [1] 45.4% | [2] 28.2% | [3] 45.4% | [4] 16.8% | [5] 45.9% | [6] 45.4%

CC1=CC(=O)N2C(OC[C@@H]2c2ccccc2)O1 (stereo partly specified)
inactive: [1] 3.5% | [2] -11.8% | [3] -12.9% | [4] 9.95% | [5] -18.9% | [6] -21.4%

CC1CCN(C(=O)C(c2ccccc2)c2ccccc2)CC1
inactive: [1] 27% | [2] -7.05% | [3] -3.1% | [4] -18.8% | [5] 1.2% | [6] -4.75%

COc1cc2c(cc1OC)C(C(CO)CO)N(CC(O)CCl)CC2 (stereo unspecified)
inactive: [1] -25.6% | [2] -16.1% | [3] -26% | [4] -6.65% | [5] -13.9% | [6] -30.8%

CSc1nc(NC2OCC(O)C(O)C2O)c(C(C)=O)c(=O)n1C (stereo unspecified)
inactive: [1] 3.7% | [2] -7.35% | [3] 8.2% | [4] -1.95% | [5] -33.4% | [6] 4.4%

CN(C(=O)C(Cl)Cl)c1ccc(-c2csc(Cc3ccccc3)n2)cc1
inactive: [1] 38.7% | [2] 6.3% | [3] 1.05% | [4] 7.05% | [5] 34.8% | [6] 28.2%

N#CC1=C(O)/C(=C\c2ccc(Cl)cc2)N=C1N
inactive: [1] -28.3% | [2] -14.3% | [3] -7.8% | [4] -13.9% | [5] -6.2% | [6] -3.35%

Cc1ccc(N=N/C(=N/NC(=O)c2cc(Cl)ccc2C(=O)c2ccccc2)c2ccc(N(CCC#N)CCC#N)cc2C)cc1
inactive: [1] -8.5% | [2] 2.5% | [3] -18.5% | [4] -2.1% | [5] -23.6% | [6] 5.2%

COC1OC(COS(C)(=O)=O)C2OC(C)(C)OC12 (stereo unspecified)
inactive: [1] 11.6% | [2] 1.85% | [3] 3.55% | [4] 11.6% | [5] -9.3% | [6] 21.9%

O=C1Cc2nc3ccccc3nc2CC(=O)c2ccccc21
inactive: [1] 4.9% | [2] 10.9% | [3] 9.35% | [4] -19.9% | [5] -12.1% | [6] 13.3%

Clc1ccccc1C=NCCN=Cc1ccccc1Cl
inactive: [1] -1.75% | [2] -14.8% | [3] -3.5% | [4] 0.5% | [5] 3.4% | [6] 1.15%

FC(F)(F)c1cccc(CSCc2c(CSCc3cccc(C(F)(F)F)c3)c(CSCc3cccc(C(F)(F)F)c3)c(CSCc3cccc(C(F)(F)F)c3)c(CSCc3cccc(C(F)(F)F)c3)c2CSCc2cccc(C(F)(F)F)c2)c1
inactive: [1] -12.7% | [2] -2.5% | [3] -6.35% | [4] 12.2% | [5] -7.65% | [6] 7.45%

O=c1c(Cl)c(-c2cccc3ccccc23)oc2ccccc12
inactive: [1] -14.3% | [2] 1.8% | [3] 4.2% | [4] -40.6% | [5] 9.2% | [6] -15.4%

COC(=O)/C(C#N)=C\N1CCNC1=S
inactive: [1] -54.8% | [2] -62.8% | [3] -35.9% | [4] -15.9% | [5] -10.4% | [6] -19.5%

S=C(Nc1ccc2ccccc2c1)Nc1ccc2ccccc2c1
inactive: [1] 22% | [2] 10.9% | [3] 14.4% | [4] -30.6% | [5] 5.4% | [6] -2%

CCCCCCCCCCCCCC1CCC(CC)N1 (stereo unspecified)
active: [1] 92% | [2] 93.7% | [3] 92.2% | [4] 91.6% | [5] 91.8% | [6] 91.8%

O=c1cc(-c2cccc(OC(F)(F)F)c2)[nH]c2cc3c(cc12)OCO3
inactive: [1] -6.25% | [2] 2.75% | [3] -5.05% | [4] 13.8% | [5] 19.7% | [6] -24.2%

Nc1ccc2c(c1)C1Oc3ccccc3CC1CO2 (stereo unspecified)
inactive: [1] 33% | [2] 6.55% | [3] 20.1% | [4] 8.05% | [5] 12.8% | [6] 47.2%
